IL-1B inflam inh – blocks inflammasome-driven IL-1 beta release; THP-1 LPS/ATP IL-1B secretion, AlphaLISA, 16 h; active compounds read low; activity change, % at 57.5 µM; actives 4.7% (n = 360,000); AID 743279; in the data active means activity change below about -50%; inconclusive means mostly about -30% to -49%
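Secreted IL-1B measured by AlphaLISA bead assay after 16 h compound exposure of THP-1 cells; compounds (final up to 57.5 uM) added 1 h before LPS (250 ng/mL) and ATP (1.25 mM) stimulation; lower signal means less secretion.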
HT1080 IDH1KD tx – HT-1080 IDH1 knockdown cell toxicity (counter line). AID 686971. Potency, µM (doses to about 46.1 µM), for inactives: at the top dose activity, negative = toxicity, actives largely listed as cytotoxic. HT-1080 IDH1 knockdown viability, ATP luminescence, 48 h. actives 2% (n = 360,000);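 further: potency means the concentration at half of the fitted maximal effect; 0% = DMSO wells and -100% = cell-free medium wells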
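Luminescent ATP read-out (CellTiter-Glo, 10 min at room temperature) after 48 h compound exposure at 37 °C gave viability of IDH1-knockdown HT-1080 cells. Activity was normalised to DMSO and cell-free wells, then fitted as concentration-response curves.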
TDP1 cell CPT – DT40-hTDP1 cell growth loss with CPT; AID 686979; Potency, µM (doses to about 46.2 µM), inactives show at the top dose activity change, negative = growth inhibition, most hits filed as inhibitors; actives 12% (n = 420,000); chicken DT40 Tdp1-/-;hTDP1 cells + 20 nM CPT, ATP luminescence, 48 h; further: potency means the concentration at half of the fitted maximal effect; nearly all actives have a fitted effect of over 55% in size
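Chicken DT40 Tdp1-/- cells stably complemented with human TDP1 were seeded at 400 cells/well in medium containing 20 nM camptothecin, exposed to pin-transferred compounds, and grown at 37 °C for at least 48 hr. Viability was read as ATP luminescence.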
HT1080-NT tox – kills 2HG-producing HT-1080-NT fibrosarcoma cells; HT-1080-NT fibrosarcoma viability, CellTiter-Glo ATP luminescence, 48 h; Potency, µM (doses to about 46.1 µM), for the others: at the top dose activity, negative = less viability, most hits filed as cytotoxic; actives 1.6% (n = 360,000); AID 686970;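 further: NT is the 2HG producing partner of a matched IDH1 knockdown line; potency means the concentration at half of the fitted maximal effect; 0% = DMSO-treated cells and -100% = media-only wells without cells; nearly all actives have a fitted effect of over 55% in size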
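750 cells/well, RPMI + 5% FBS; 2 h settle, compound pin-transfer, 48 h at 37 degrees C. CellTiter-Glo 10 min RT, luminescence. Normalized to DMSO and media-only wells.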
DT40 TDP1 no CPT – qHTS for Inhibitors of human tyrosyl-DNA phosphodiesterase 1 (TDP1): qHTS in cells in absence of CPT | DT40 Tdp1-/- hTDP1 cells, no CPT, ATP luminescence, 48 h | actives 15% (n = 420,000) | Potency, µM (doses to about 46.2 µM), inactives show at the top dose activity change, negative = growth inhibition, hits mostly inhibitors | AID 686978, 2013; further: potency means the concentration at half of the fitted maximal effect; nearly all actives have a fitted effect of over 55% in size
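Seeded 400 DT40-hTDP1 cells/well (vehicle DMSO, no 20 nM CPT); pinned compounds; ≥48 hr at 37 °C; CellTiter-Glo luminescence as viability measure.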
* marks the source's active call; other numbers are inactive results; ? = inconclusive; / = not tested or not shown; ! = not confirmed by another sample; [ ] = remark or other dose. Rows were chosen to be rich in hits. Some 19% of all compounds tested hit in one or more screens of this group. Unless noted, the call rests on the fitted dose curve; in most records, active means well fitted curve in the direction sought with a large enough effect; inconclusive means small, poorly fitted or top-dose-only effect, or another doubt; inactive means no such curve, though single readings can be large; an effect the other way counts as inactive or inconclusive. Unless noted, on the % scale 0 is the no-effect control and ±100 the full control effect.

SMILES	IL-1B inflam inh	HT1080 IDH1KD tx	TDP1 cell CPT	HT1080-NT tox	DT40 TDP1 no CPT
CC(=O)N1CCN(CC(=O)c2ccc(Br)cc2)CC1	27	-4%	-21%	-10%	-21%
CN1C(C(=O)NCc2ccc(OC(F)(F)F)cc2)CC2Cn3c(nc4cc(Cl)c(Cl)cc43)C21 (centres undefined)	-8	4%	-69%	4%	?
O=C(NN=Cc1c[nH]c2ccccc12)NN=Cc1c[nH]c2ccccc12	-24	-18%	-12%	-16%	?
CC(C)C[C@H]1CN([C@@H](CC(C)C)CN2CCCC2CN2C(=S)NC[C@@H]2Cc2ccc(O)cc2)C(=S)N1CCc1ccccc1 (some centres undefined)	-6	?	?	-30%	?
COc1cc(/C=C2/SC(=S)NC2=O)ccc1OS(=O)(=O)c1ccc(C)cc1	-53*	?	?	?	15µM*
COc1ccccc1NS(=O)(=O)c1cccc(C(=O)N/N=C/c2cn(-c3ccccc3)nc2-c2ccccc2)c1	-4	-11%	?	?	?
Cc1ccc(N2CN(Cc3ccco3)CNC2=S)c(C)c1	16	15%	22%	9%	2%
C/C(N)=C(/C#N)C(=O)CSc1nc(C2CCCCC2)n(-c2ccccc2)n1	-6	0%	13µM*!	-21%	?
COc1ccc(OC)c(NC(=O)C(=O)N/N=C(\C)CC(=O)Nc2ccc(Cl)cn2)c1	6	4%	0%	-1%	28%
Cc1cc(C(=O)O/N=C(\N)c2ccc(C(C)(C)C)cc2)no1	-21	0%	-15%	8%	-18%
O=C(NNC(=S)NC(=O)c1ccc(Br)cc1)c1ccc([N+](=O)[O-])cc1	11	3%	?	-9%	23µM*
Cc1ccc(NC2c3ncccc3C(=O)N2Cc2cccs2)cc1 (centres undefined)	0	1%	10%	16%	-4%
COc1ccc(-n2c(SCC(=O)NCc3ccc(C)cc3)nc3n[nH]c(C)c3c2=N)cc1	/	/	6.5µM*	/	4.1µM*
O=C(Nc1cccc(Cl)c1)c1ccc(F)c(S(=O)(=O)N2CCC3(CC2)OCCO3)c1	/	/	15µM*	/	13µM*
COc1cc(C2c3[nH]c4ccccc4c3C[C@H]3C(=O)N(CCO)CC(=O)N23)cc(OC)c1OC (some centres undefined)	39	?	?	-5%	21µM*
CCOc1ccc(S(=O)(=O)N(C(C)=O)c2ccc3oc(C)c(C(=O)OC)c3c2)cc1	/	/	1.3µM*	/	0.58µM*
Cc1cc(OC(C)C(=O)NCC2CCC(C(=O)O)CC2)c2c(C)c(C)c(=O)oc2c1 (centres undefined)	26	12%	-9%	-4%	-1%
COc1cccc(C(=O)Nc2cccc(-c3nnc(-c4ccccc4)o3)c2)c1	104	-9%	?	-2%	18µM*
COc1ccccc1NC(=O)/C(=N/OCc1ccc(F)cc1)C(C)=O	22	0%	-12%	-12%	?
COc1ccc(Cc2nnc(SCC(=O)Nc3ccc(N4CCOCC4)cc3)n2C)cc1	15	10%	22%	11%	-5%
COc1ccccc1/C=C/CN1CCC(Oc2cc(C(=O)NC3CC3)ccc2OC)CC1	-8	2%	?	-1%	2.1µM*
CCOc1ccccc1NC(=O)CSc1ncc2c(n1)-c1ccccc1N(CC)S2(=O)=O	/	/	23µM*	/	16µM*
COc1ccc(Cl)cc1C(=O)NNC(=S)NC(=O)c1ccc(F)c(F)c1	-4	-11%	-14%	-8%	?
C=Cc1ccc(N=Cc2ccc(N(C)C)cc2)cc1	/	/	-4%	/	-28%
CCN(CC)C(=O)CSc1nnc(-c2cc3ccccc3cc2O)n1CC	9	-20%	0.92µM*	-23%	9.2µM*
